PubChem BioAssay (Tox21)
Inconclusive results are not listed. Where a call stands in place of a potency, no number is given. Calls of active or inactive are those of the source. Calls come from the whole dose curve; as a rule, active = well fitted activation curve with a large enough effect in the signal ratio in the repeat runs (not every such curve was filed as active); inconclusive = weak or mixed curves; inactive = flat fitted curve, though single readings scatter; the % refers to the signal ratio.

Assay: p53 small molecule agonists, cell-based qHTS assay (AID 1963582)
Settings: HCT-116 p53RE-bla reporter, beta-lactamase FRET ratio, 16 h; series mostly up to 66 µM
Source text: National Center for Advancing Translational Sciences [NCATS]
Division of Preclinical Innovation [DPI]
U.S. Environmental Protection Agency [EPA]
National Institutes of Environmental Health Sciences [NIEHS]
National Toxicology Program [NTP]
U.S. Food and Drug Administration [FDA]
p53, a tumor suppressor protein, is activated following cellular insult, including DNA damage and other cellular stresses. The activation of p53 regulates cell fate by inducing DNA repair, cell cycle arrest, apoptosis, or cellular senescence. The activation of p53, therefore, is a good indicator of DNA damage and other cellular stresses. […] The activation of the reporter gene under culture conditions can be detected by fluorescence intensity. This cell line was used to screen the Tox21 10K compound library in a 1536-well plate format and to identify agonists that activate the p53 signaling pathway.
Tox21 Assay Protocol Summary:
The p53RE-bla cells were dispensed at 4,000 cells/5 ul/well in 1536-well black wall/clear bottom plates using a Multidrop dispenser. After the assay plates were incubated at a 37 C/5% CO2 incubator for 5 hours, 23 nL of compounds dissolved in DMSO, positive controls or DMSO only was transferred to the assay plate by a pin tool. The plates were incubated at 37 C for 16 hours. After 1 uL of LiveBLAzerTM B/G FRET substrate was added using a Flying Reagent Dispenser, the plates were incubated at room temperature for 2 hours, and fluorescence intensity was measured by an Envision plate reader.
With `C[C@H](N)[C@H](O)c1ccc(O)c(O)c1` the Potency was “inactive”. For `CCCCOC(C)=O`, the Potency was “inactive”. In the case of `C=CC(=O)N(C)C`, the Potency is reported as “inactive”. For `CCOC(=O)C(Cl)C(C)=O` (stereo not given), the Potency was “inactive”. For `CSc1nc(N=[N+]=[N-])nc(NC(C)C)n1`, the Potency was “inactive”. For `O=C(O)/C=C/C(=O)O`, the Potency was “inactive”. For `CC(=O)c1cc(C(C)(C)C)cc2c1CCC2(C)C`, the Potency was “inactive”. In the case of `CC(N)=S`, the Potency is reported as “inactive”. In the case of `Clc1cc2c(cc1Cl)Oc1cc(Cl)c(Cl)cc1O2`, the activation is reported as 1.03% [at 0.249 µM] (inactive). With `O=S1(=O)OCCO1` the Potency was “inactive”. For `O=C(O)/C=C\C(=O)O`, the Potency was “inactive”. With `Nc1nc(N)nc(N)n1` the Potency was “inactive”. In the case of `CCC[CH2][Sn]([CH2]CCC)([O]C(C)=O)[O]C(C)=O`, the Potency is reported as “inactive”. In the case of `COc1cc(CC#N)cc(OC)c1OC`, the Potency is reported as “inactive”. For `C#CC(O)(C=CCl)CC` (stereo not given), the Potency was “inactive”. With `COc1ccc(-c2ccccc2)cc1NNC(=O)OC(C)C` the Potency was “inactive”. For `SCc1ccccc1`, the Potency was “inactive”. With `C=CCC1([C@H](C)CCC)C(=O)NC(=O)NC1=O` the Potency was “inactive”. In the case of `CCN(CC)CCc1c[nH]c2ccccc12`, the Potency is reported as “inactive”. For `O=C(O)CBr`, the Potency was “inactive”. With `CCCCCCBr` the Potency was “inactive”. With `ClC(Br)Br` the Potency was “inactive”. For `COc1ccc(CN2CCNCC2)c(OC)c1OC`, the Potency was “inactive”. In the case of `CCCC(Cn1cncn1)c1ccc(Cl)cc1Cl` (stereo not given), the Potency is reported as “inactive”. In the case of `CCS(=O)(=O)C(C)(C)S(=O)(=O)CC`, the Potency is reported as “inactive”. In the case of `Cc1cc(C2CC2)nc(Nc2ccccc2)n1`, the Potency is reported as “inactive”. For `CC(=O)c1cc2c(cc1C)C(C)(C)C(C)CC2(C)C` (stereo not given), the Potency was “inactive”. In the case of `COP(=S)(OC)Oc1ccc([N+](=O)[O-])c(C)c1`, the Potency is reported as “inactive”. With `CC[C@H]1C[C@@H]2C[C@H]3c4[nH]c5ccc(OC)cc5c4CCN(C2)[C@@H]13` the Potency was “inactive”. For `O=c1oc2ccccc2c(O)c1C1CCCc2ccccc21` (stereo not given), the Potency was “inactive”. In the case of `O=C(CBr)OCc1ccccc1`, the Potency is reported as “inactive”. With `CN1CCN(C(=O)O[C@H]2c3nccnc3C(=O)N2c2ccc(Cl)cn2)CC1` the Potency was “inactive”. For `ClCCCCl`, the Potency was “inactive”. In the case of `COC1=CC(=O)O[C@@H](/C=C/c2ccccc2)C1`, the Potency is reported as “inactive”. In the case of `CC(C)(C)C(=O)C(Oc1ccc(Cl)cc1)n1cncn1` (stereo not given), the Potency is reported as “inactive”. With `CC(C)(C)c1cc(O)ccc1O` the Potency was “inactive”. For `OC(c1ccc(Cl)cc1)(c1ccc(Cl)cc1)c1cccnc1`, the Potency was “inactive”. In the case of `CCOC(=O)CCN(SN(C)C(=O)Oc1cccc2c1OC(C)(C)C2)C(C)C`, the Potency is reported as “inactive”. In the case of `CC1(c2ccc(Oc3ccccc3)cc2)OC(=O)N(Nc2ccccc2)C1=O` (stereo not given), the Potency is reported as “inactive”. In the case of `CC(C)CP(=S)(S)CC(C)C`, the Potency is reported as “inactive”.
